PubChem BioAssay AID504843 (Broad Institute, 2011)
Hit rate of the full screen: of about 1,200 compounds, about 360 (30%) were called active. How the calls were made is not given here. The list is a sample of the results. Potency and affinity values are given separately.

Test: antibacterial activity by ATP level – BacTiter-Glo luminescence, cherry-picked samples, counter-screen, dose response (AID 504843);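 further: growth measured after 8 h incubation at 30 °C; 0% = median of sample compound wells and -100% = antibiotic control wells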
Settings: bacterial growth; series mostly up to 15 µM; activity change, negative = inhibition: at the top concentration

| Compound | activity change, negative = inhibition |
| --- | --- |
| NS(=O)(=O)c1ccc(CCNc2nc(C(F)(F)F)nc3ccccc23)cc1 | 12% (inactive) |
| Cc1ccnc(NC(c2cccnc2)c2ccc3cccnc3c2O)c1 (stereo not drawn) | -11.9% (inactive) |
| O=C1CN(C(=O)COC(=O)c2cc(S(=O)(=O)N3CCOCC3)ccc2Cl)c2ccccc2N1 | 9.82% (inactive) |
| CCCOc1cc(C)c(S(=O)(=O)N2CCN(C)CC2)cc1C | -15.3% (inactive) |
| Cc1ccc(C)c(NC(=S)N(CCc2ccncc2)C(C)C)c1 | 7.28% (inactive) |
| CC(C)Cc1ccc(CN2CCCC(NC(=O)Cn3cnnn3)C2)cc1 (stereo not drawn) | 7.33% (inactive) |
| COCc1cc(CNC(=O)C2CCC(=O)N(Cc3ccccc3OC)C2)[nH]n1 (stereo not drawn) | 11.7% (inactive) |
| COc1cccc(CN2CC(C(=O)NCCOc3cccnc3)CCC2=O)c1 (stereo not drawn) | -2.68% (inactive) |
| CC(C)C[C@@H](CN1CCC[C@@H]1CN1C(=O)C(=O)NC[C@@H]1Cc1ccccc1)N1C[C@H](Cc2ccc(O)cc2)N(CC2CCCCC2)C(=O)C1=O | -2.65% (inactive) |
| Cc1cc(Nc2nc3ccccc3nc2Cl)n(-c2ccccc2C)n1 | -19.4% (inactive) |
| Cc1cc(C)cc(CSc2nnc(C)c(=O)[nH]2)c1 | 12.2% (inactive) |
| Cc1ccc(C)n1-c1ccc(-c2ccnc(N)n2)cc1 | -7.48% (inactive) |
| O=C(CCNS(=O)(=O)c1ccccc1C(F)(F)F)NCCCN1CCOCC1 | 10.8% (inactive) |
| COc1ccc(S(=O)(=O)N(C)c2ccc(C(=O)N3CCOCC3)cc2)cc1 | -3.06% (inactive) |
| COc1cccc(CNC(=O)CN2C(=O)CCSc3ccc(S(=O)(=O)N4CCCC4)cc32)c1 | 15.1% (inactive) |
| COC(=O)/C(=C/c1ccco1)NC(=O)c1ccccc1 | 16.3% (inactive) |
| COc1ccc(-n2c(O)c(/C=N/NS(=O)(=O)c3cccc([N+](=O)[O-])c3)c3ccccc3c2=O)cc1OC | -16.4% (inactive) |
| O=C(N/C(=C/c1cccc([N+](=O)[O-])c1)C(=O)N1CCOCC1)c1ccc(Br)cc1 | -4.16% (inactive) |
| Nc1cc(OC(=O)c2ccc(F)cc2)nn1S(=O)(=O)c1ccc(F)cc1 | 8.53% (inactive) |
| CCc1nc2ccccc2c(C(=O)OC2CCOC2=O)c1C (stereo not drawn) | -24.9% (inactive) |
| O=C(O)c1cccc(NC(=O)c2ccccc2)c1 | -1.77% (inactive) |
| c1ccc(NC(=NCc2ccco2)c2ccccc2)cc1 | -3.37% (inactive) |
| CC(C)c1c(C(=O)N/N=C/C2CC=CCC2)nnn1-c1nonc1N (stereo not drawn) | -11.7% (inactive) |
| O=C(CN1CCN(c2ccccc2F)CC1)NC(=O)NCc1ccccc1 | -10.5% (inactive) |
| Cc1nc(N2CCN(S(=O)(=O)c3ccc(Br)cc3)CC2)c2c(C)c(C)sc2n1 | -5.15% (inactive) |
| O=C(O)c1ccc(CSc2nnc(-c3ccncc3)n2-c2ccc(Cl)cc2)cc1 | -3.41% (inactive) |

| Compound | activity change, negative = inhibition |
| --- | --- |
| CCCc1cc(=O)[nH]c2nnc(SCC(=O)Nc3ccc4c(c3)OCCO4)n12 | 0.067% (inactive) |
| COC(=O)c1sc(NC(=O)CSc2nnnn2-c2ccc(C)cc2C)nc1C | 4.55% (inactive) |
| COc1ccccc1NS(=O)(=O)c1ccc2[nH]c(=S)oc2c1 | 3.6% (inactive) |
| c1ccc(C2NCCc3ccccc32)cc1 (stereo not drawn) | 5.25% (inactive) |
| CCOc1ccc2nc(NC(=O)CN3CCC(n4nnc5cc(F)ccc54)CC3)sc2c1 | 12.9% (inactive) |
| Cc1cc(C)c2oc(=O)cc(CN3CCN(Cc4ccc5c(c4)OCO5)CC3)c2c1 | -5.29% (inactive) |
| O=C(Nc1ccc(Oc2ccccc2)nc1)C1CCCCN1Cc1ccc(OCCO)cc1 (stereo not drawn) | 14% (inactive) |
| COCCCNc1nc2c(c(=O)[nH]c(=O)n2C)n1CC(O)COc1cccc(C)c1 (stereo not drawn) | -1.28% (inactive) |
| CCCNc1nc2c(c(=O)[nH]c(=O)n2C)n1CCCc1ccccc1 | -5.21% (inactive) |
| CCC1CCCCN1Cc1nc2c(c(=O)n(C)c(=O)n2C)n1CCCc1ccccc1 (stereo not drawn) | -9.51% (inactive) |
| COCCn1c(-c2cccc([N+](=O)[O-])c2)nc2c1c(=O)[nH]c(=O)n2Cc1ccccc1 | -0.242% (inactive) |
| CC(C)c1ccc(OCC(=O)NC2=NCCS2)cc1 | -12.5% (inactive) |
| COc1ccc(-c2noc(CSc3nnc(-c4ccncc4)n3-c3ccc(F)cc3)n2)cc1OC | 8.62% (inactive) |
| CCCCN1CC(COCc2ccccc2)Oc2cccc(N3CCCC3)c2S1(=O)=O (stereo not drawn) | 8.68% (inactive) |
| S=C(NCCCn1ccnc1)Nc1cccc(Cl)c1 | 1.23% (inactive) |
| O=C(CCCCCNC(=O)c1ccccc1)C[N+](=O)[O-] | -0.921% (inactive) |
| CN1CC(c2ccccc2Cl)C2(COc3ccccc3C2=O)C12C(=O)Nc1ccccc12 (stereo not drawn) | 16% (inactive) |
| CCC1=C(c2ccc(C)cc2)S(=O)(=O)N=C1N1CCC(C(=O)NCCCN2CCCCC2C)CC1 (stereo not drawn) | -12.5% (inactive) |
| COc1ccc2[nH]c3c(=O)n(CCN4CCOCC4)cnc3c2c1 | -0.687% (inactive) |
| O=C1/C(=C/c2cccnc2)Oc2cc(OS(=O)(=O)c3ccccc3)ccc21 | 7% (inactive) |
| CN(C)C(=S)Nc1ccc2ccccc2c1 | -7.34% (inactive) |
| COc1ccc(NS(=O)(=O)c2ccc(NC(=O)Cc3cccs3)cc2)cc1 | 16% (inactive) |
| CCN(CC)C(=O)Cn1cc(C(=O)C(=O)NCCCn2ccnc2)c2ccccc21 | 11.8% (inactive) |
| O=C(NCC1CCCO1)C(c1cccs1)N(C(=O)c1ccc(CN2CCOCC2)o1)c1ccc(Cl)cc1 (stereo not drawn) | -2.43% (inactive) |
| O=C1CCCC2=C1C(c1cccs1)CC(=O)N2c1ccc(F)cc1 (stereo not drawn) | 5.06% (inactive) |
| O=C1CCCC2=C1CC(C(=O)OCc1ccccc1)C(=O)N2Cc1ccccc1 (stereo not drawn) | 10.2% (inactive) |

| Compound | activity change, negative = inhibition |
| --- | --- |
| Cc1ccc[n+](CC(=O)c2cc3ccccc3oc2=O)c1 | 5.66% (inactive) |
| O=C1Nc2ccc(S(=O)(=O)NCCCO)c3cccc1c23 | -22.6% (inactive) |
| Cc1ccc(S(=O)(=O)Nc2c(C)n(C)n(-c3ccccc3)c2=O)cc1C(=O)NCc1ccco1 | 11.8% (inactive) |
| Cc1ccc(C(=O)CN2/C(=C(\O)c3ccccc3)C(=O)c3ccccc3S2(=O)=O)c(C)c1 | 4.58% (inactive) |
| CCn1c(C)nc2cc(C(=O)N/N=C/c3ccc(OC)c(O)c3)ccc21 | -1.45% (inactive) |
| O=C(Cc1ccccc1)Nc1ccc2oc(=O)ccc2c1 | -9.82% (inactive) |
| COc1cccc(-c2nn(-c3ccccc3)cc2CN(C)C(C)c2ccncn2)c1 (stereo not drawn) | -12.1% (inactive) |
| O=S(=O)(N1CCCCC1)N1CCN(c2ccccc2F)CC1 | -0.358% (inactive) |
| CCOC(=O)c1cnn(-c2cc(C)c3ccccc3n2)c1N | 11.3% (inactive) |
| O=C(CSc1cccc2cccnc12)N/N=C/c1ccncc1 | 17.9% (inactive) |
| CCn1nc(-c2ccccc2)c2nc3ccccc3nc21 | -1.59% (inactive) |
| Cc1cc(C(F)F)n2nc(C(=O)Nc3c(F)cc(F)cc3Br)nc2n1 | -2.2% (inactive) |
| CC(C)N(c1ccccc1)c1ccc(NC(=O)COC(=O)CCN2C(=O)c3cccc([N+](=O)[O-])c3C2=O)cc1 | -7% (inactive) |
| Cn1c(N)c(C(=O)COC(=O)c2nc(Cl)ccc2Cl)c(=O)n(C)c1=O | 16.6% (inactive) |
| CN1CCCC(OC(=O)CCCCC(=O)OC2CCCN(C)C2)C1 (stereo not drawn) | -4.57% (inactive) |
| O=C(CN1CCC(c2nc3ccccc3s2)CC1)NCc1cccs1 | -5.62% (inactive) |
| O=C(NCc1cccs1)Nc1cccc(Cl)c1 | -21.5% (inactive) |
| COc1cc(/C=C2\C(=N)N3N=C(S(C)(=O)=O)SC3=NC2=O)ccc1OS(=O)(=O)c1ccc(C)cc1 | -1.12% (inactive) |
| COc1ccccc1NC(=O)C1=C(C)Nc2ncnn2C1c1ccc(C)o1 (stereo not drawn) | 16.6% (inactive) |
| Cc1cc(C(=O)CSc2nnc(-c3ccc4c(c3)OCO4)o2)c(C)n1-c1ccc(F)cc1 | 3.73% (inactive) |
| Cc1cccc2c1cnn2C(=O)CCC(=O)N1CC(C)CC(C)C1 (stereo not drawn) | -0.753% (inactive) |
| CCC(C)N1CCC2(CC1)N=c1c(c3c4c5c(C)c(O)c3c(O)c1=NC(=O)C(C)=CC=C[C@H](C)[C@H](O)[C@@H](C)[C@@H](O)[C@@H](C)[C@H](OC(C)=O)[C@H](C)[C@@H](OC)C=CO[C@@](C)(O5)C4=O)N2 (stereo partly drawn) | -10.9% (inactive) |
| O=C(Nc1cccc(NC(=O)c2cccnc2)c1)c1ccccc1 | 4.2% (inactive) |
| O=C(Nc1ccncc1)c1ccc(Cl)c(Cl)c1 | 17.2% (inactive) |
| NC(=O)C1CCN(C(=O)c2ccco2)CC1 | 1.49% (inactive) |
| Cc1ccc2c(C)nc(/N=C(\N)NC(=O)N3c4ccccc4Sc4ccccc43)nc2c1 | 10.8% (inactive) |

| Compound | activity change, negative = inhibition |
| --- | --- |
| CNC(=O)C(=O)NCCN1CCN(S(=O)(=O)c2ccc3ccccc3c2)CC1 | -7.41% (inactive) |
| O=C(CCc1nnc2ccc(NCc3ccco3)nn12)N1CCN(c2ccccc2)CC1 | -4.72% (inactive) |
| O=C(CCSc1ccccc1)N1CCN(C(=O)c2ccco2)CC1 | -5.32% (inactive) |
| CC(=O)c1ccc(-c2cccc(-c3nc4ccccn4c3NC3CCCCC3)c2)cc1 | -0.443% (inactive) |
| CCOC(=O)c1sc(NC(=O)CCN2C(=O)c3cccc([N+](=O)[O-])c3C2=O)c(C(=O)OCC)c1C | 14.2% (inactive) |
| C#CCn1c(O)c(N=NC(=O)C(O)c2ccccc2)c2ccccc21 (stereo not drawn) | -3% (inactive) |
| COc1ccc(C(=O)Nc2c3c(nn2-c2ccc(Cl)cc2)CS(=O)(=O)C3)cc1 | 8.38% (inactive) |
| c1ccc(Nc2nc(Nc3ccccc3)nc(N3CCNCC3)n2)cc1 | 0.935% (inactive) |
| Cc1ccc(Nc2nnns2)cc1C | -4.06% (inactive) |
| Cc1cc(=O)oc2cc(O)cc(O)c12 | 19.5% (inactive) |
| O=C(Nc1nnc(S(=O)(=O)N2CCCCCC2)s1)c1ccccc1Br | 17.1% (inactive) |
| CSc1ccccc1OCc1cc(C(=O)N(C)Cc2c(C)n[nH]c2C)no1 | 5.09% (inactive) |
| CCc1ccc2c(CSc3nnnn3C)cc(=O)oc2c1 | 7.57% (inactive) |
| Cc1ncc(CN2CCN(CCC(C)C)C(CCO)C2)s1 (stereo not drawn) | -4.86% (inactive) |
| CC(=O)C1C(c2ccc(Cl)cc2)NC(=O)NC1(O)C(F)(F)F (stereo not drawn) | -4.75% (inactive) |
| Cc1cc(=O)[nH]c(Sc2c(-c3ccccc3)c3ccccc3[nH]c2=O)n1 | 16.9% (inactive) |
| Cc1cc(C)n(CCC(=O)N/N=C/c2c(O)ccc3ccccc23)n1 | 20% (inactive) |
| COC(=O)[C@H]1[C@H]2C[C@H]3c4[nH]c5ccccc5c4CCN3C[C@@H]2CC[C@@H]1O | -8.06% (inactive) |
| CCC(=O)NC(c1ccccc1Cl)c1c(O)ccc2ccccc12 (stereo not drawn) | -3.81% (inactive) |
| Cc1ccsc1C1C(C#N)=C(N)OC2=C1C(=O)CC(C)C2 (stereo not drawn) | -0.951% (inactive) |
| COc1cccc(C2CC(c3c(-c4ccccc4)c4cc(Cl)ccc4[nH]c3=O)=NN2S(C)(=O)=O)c1OC (stereo not drawn) | 7.14% (inactive) |
| CCn1c(SCC(=O)Nc2ccc(F)cc2)nnc1-c1cnccn1 | 9.67% (inactive) |
| CNC1=CC(=O)CC(c2ccccc2)C1 (stereo not drawn) | -15.1% (inactive) |
| COc1ccc(OCc2nnc3n2N=C(c2ccccc2)C(CC(=O)O)S3)cc1 (stereo not drawn) | 14.5% (inactive) |
| Cn1cccc1CNCC(O)c1ccccc1 (stereo not drawn) | -0.635% (inactive) |
